High-throughput results as filed in PubChem.
HCMV antiviral: blocks human cytomegalovirus replication. HFF cells, HCMV-luciferase reporter, 72 h; stronger effect = lower value. activity change, negative = inhibition, % at 57.5 µM. 410,000 compounds, 4.5% hits; in the data active means activity change below about -60%; inconclusive means no clear call, values can overlap the other calls; inactive means above about -39%
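Compounds were evaluated in HFFs infected with an HCMV luciferase reporter virus (MOI 1 PFU/cell). Luciferase in lysates collected 72 h post infection served as the replication measure.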
Pf growth 48h: inhibits P. falciparum growth in the first generation, 48 h. P. falciparum luciferase growth in erythrocytes, 48 h. Potency, µM (doses to about 28.7 µM), without a hit: at the top dose activity change, negative = inhibition, actives largely listed as inhibitors. 310,000 compounds, 5.9% hits. AID 504832; further: potency means the concentration at half of the fitted maximal effect
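Firefly luciferase activity from engineered P. falciparum reports growth; inhibitors lower the luminescent signal. Cultures contained 2% hematocrit erythrocytes at 0.1% final parasitemia.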
FBPA Giardia inh: Giardia lamblia aldolase inhibition; purified Giardia FBPA; 290,000 compounds, 0.71% hits; Potency, µM (titrated, usually from 59.6 µM), without a hit: at the highest dose activity, negative = inhibition, usual class: inhibitors; further: potency means the concentration at half of the fitted maximal effect; nearly all actives have a fitted effect of over 55% in size
Target sequence (A8B2U2 whole entry, looked up): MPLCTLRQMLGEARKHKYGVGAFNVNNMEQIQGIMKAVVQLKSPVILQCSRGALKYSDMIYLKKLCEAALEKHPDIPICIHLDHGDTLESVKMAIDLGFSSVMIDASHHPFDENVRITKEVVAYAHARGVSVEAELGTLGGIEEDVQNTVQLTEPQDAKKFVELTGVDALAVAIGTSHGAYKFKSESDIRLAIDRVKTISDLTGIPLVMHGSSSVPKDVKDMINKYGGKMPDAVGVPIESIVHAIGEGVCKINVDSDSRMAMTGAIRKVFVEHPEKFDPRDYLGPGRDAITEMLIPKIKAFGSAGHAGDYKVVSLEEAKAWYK
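40 nM FBPA preincubated 10 min at RT with compound (up to 57.5 uM final), then substrate plus GAPDH/TPI/NAD/arsenate coupling and diaphorase/resazurin added. Fluorescence read after 20 min at RT, 525/598 nm.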
Sm TGR inh: inhibitors of Schistosoma mansoni thioredoxin glutathione reductase; purified TGR, DTNB reduction, TNB absorbance 405 nm; Potency, µM (doses to about 114 µM), for the others: at the highest dose activity change, negative = inhibition, usual class: inhibitors; 360,000 compounds, 3% hits; AID 485364; further: potency means the concentration at half of the fitted maximal effect; nearly all actives have a fitted effect of over 60% in size
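Kinetic colorimetric format: TGR-catalysed, NADPH-driven DTNB reduction monitored via TNB absorbance. Enzyme dispensed at 20 nM; compound exposure 15 min at room temperature before reaction start.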
Pf growth 96h: P. falciparum growth inhibition at 96 hour, primary screen for plastid delayed-death inhibitors | Potency, µM (highest dose often 28.7 µM), for the others: top-dose activity change, negative = inhibition, most hits filed as inhibitors | AID 504834 | 320,000 compounds, 6.9% hits | P. falciparum luciferase reporter growth, 96 h; further: potency means the concentration at half of the fitted maximal effect
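Erythrocytes infected with luciferase-expressing P. falciparum were dispensed at 2% hematocrit and 0.05% parasitemia (final), then incubated with compounds 96 hours at 37 C in 5% CO2. Luminescence after detection reagent addition reported growth.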
Starred values were filed as active, the others as inactive; ! = a repeat was not active; [ ] = dose if it differs, or a comment. Rows were chosen to be rich in hits. Some 14% of all compounds tested hit in one or more screens of this group. Unless noted, the call rests on the fitted dose curve; in most records, active means well fitted curve in the direction sought with a large enough effect; inconclusive means small, poorly fitted or top-dose-only effect, or another doubt; inactive means no such curve, though single readings can be large; an effect the other way counts as inactive or inconclusive. On the % scale 0 is the no-effect control and ±100 the full control effect.

`Cc1cc(-c2csc(NC(=O)c3cccc(S(=O)(=O)N(C)C)c3)n2)c(C)n1-c1ccccc1` gave HCMV antiviral 0, Pf growth 48h 8.3µM*, FBPA Giardia inh -7%, Sm TGR inh -17% and Pf growth 96h 12µM*.
CCOC(=O)C1(C)CCCN1C(=O)c1ccc(C(=O)OC)cc1 (centres undefined) was read as HCMV antiviral -5.
`COCCn1c(SCC(=O)N2CC(=O)Nc3ccccc32)nc2ccccc2c1=O` gave HCMV antiviral -31, Pf growth 48h inconclusive, FBPA Giardia inh 6%, Sm TGR inh -7% and Pf growth 96h inconclusive.
`O=C(NCCN1CCC2(CC1)C(=O)NCN2c1cccc(F)c1)c1ccc2ccccc2c1` gave HCMV antiviral -101*.
CC1(CCc2ccccc2)NC(=O)NC1=O (centres undefined) was read as HCMV antiviral 3.
`CCc1cccc(NS(=O)(=O)c2ccc3c(c2)n(C)c(=O)n3C)c1` gave HCMV antiviral -13, Pf growth 48h -14%, FBPA Giardia inh 4%, Sm TGR inh 0% and Pf growth 96h 4.7µM*.
`Cc1ccccc1OCCOC(=O)c1ccc(S(=O)(=O)N2CCCC2)cc1` gave HCMV antiviral 2, Pf growth 48h inconclusive, Sm TGR inh 2% and Pf growth 96h inconclusive.
`Cc1ccc2oc(C(=O)N3CCCCCC3)c(C)c2c1` gave HCMV antiviral 195, Pf growth 48h -20%, Sm TGR inh 5% and Pf growth 96h 13µM*.
Screening CC(=O)c1c(C)[nH]c(C(=O)OCC(=O)Nc2cccc(S(=O)(=O)N3CCCC3)c2)c1C returned HCMV antiviral -65*, Pf growth 48h 5.9µM*, FBPA Giardia inh -6%, Sm TGR inh 2% and Pf growth 96h 0.83µM*.
CCOc1ccccc1NC(=O)Cn1c(-c2ccc(Cl)cc2)noc1=O was read as HCMV antiviral -13, Pf growth 48h 1.7µM*, FBPA Giardia inh -3%, Sm TGR inh -27% and Pf growth 96h 4.1µM*.
`Cc1ccc2c(c1)sc1nc(-c3cc4ccccc4oc3=O)cn12` gave HCMV antiviral -79* and Sm TGR inh inconclusive.
For O=C(NC1CCSc2ccccc21)c1ccc(F)c(S(=O)(=O)N2CCOCC2)c1 (centres undefined) the results were HCMV antiviral 32, Pf growth 48h -5%, Sm TGR inh 40µM* and Pf growth 96h -58%.
`CCNC(=O)CSC1=N/C(=C\c2ccc(O)c(OCC)c2)C(=O)N1c1ccc(OC(F)F)cc1` gave HCMV antiviral -70*, Pf growth 48h inconclusive, Sm TGR inh -7% and Pf growth 96h -4%.
CC1(C)C(=O)C(c2ccccc2)=C2CN3C(=O)N(CCc4ccccc4)C(=O)C3(Cc3ccc(F)cc3)C=C21 (centres undefined) was read as FBPA Giardia inh -5%.
O=C(Nc1ccc(N2CCN(Cc3ccccc3)CC2)cc1)c1ccco1 was read as HCMV antiviral -82*, Pf growth 48h inconclusive, Sm TGR inh -6% and Pf growth 96h 10%.
`CCOC1(C)OCC(=O)[C@]2(CCC3C4CCC5=CC(=O)C=CC5(C)C4C(=O)CC32C)O1` (some centres undefined) gave HCMV antiviral 45, Pf growth 48h 10µM*, FBPA Giardia inh 5%, Sm TGR inh 3% and Pf growth 96h inconclusive.
CCOc1ccccc1NC(=O)C1CCCN1C(=O)OCc1ccccc1 (centres undefined) was read as HCMV antiviral -13, Pf growth 48h -27%, FBPA Giardia inh 2%, Sm TGR inh 1% and Pf growth 96h 9.3µM*.
Screening CC(C)CCOP(=O)(c1ccc(N(C)C)cc1)C(O)c1ccc(Cl)cc1Cl (centres undefined) returned HCMV antiviral 4, Pf growth 48h 9.3µM*, FBPA Giardia inh 13%, Sm TGR inh 10% and Pf growth 96h 9.3µM*.
`CC(=O)OC[C@@H]1O[C@H](C/C=N\O[C@@H](C)CN2CCCc3nc(C)c(C)cc32)C=C[C@@H]1OC(C)=O` gave FBPA Giardia inh 1%[12.9 µM].
CCNC(=O)COc1cccc2ccccc12 was read as HCMV antiviral -69*, FBPA Giardia inh -1%, Sm TGR inh 0% and Pf growth 96h 20%.
Screening Cc1ccc(-n2c(SCC(=O)N3CC(=O)Nc4ccccc43)nc3ccccc3c2=O)cc1 returned HCMV antiviral -68*, Pf growth 48h 13µM*, FBPA Giardia inh -11%, Sm TGR inh -3% and Pf growth 96h inconclusive.
`CSc1ccc(CNC(=O)C(C)n2nc(C)c3c(C)n(-c4ccccc4)nc3c2=O)cc1` (centres undefined) gave HCMV antiviral -62*, Pf growth 48h -21%, Sm TGR inh -1% and Pf growth 96h 37%.
COc1ccc(CN(CCN(C)C)Cc2ccccc2)c(OC)c1 was read as HCMV antiviral -12, Pf growth 48h 13µM*, FBPA Giardia inh -20% and Sm TGR inh -11%.
CNc1cccc(-c2c(OC)cccc2OC)n1 was read as HCMV antiviral -11.
Screening O=C(Cn1nc(C(F)(F)F)c2c1CCC2)Nc1ccccc1C(F)(F)F returned HCMV antiviral 6, Pf growth 48h -24%, FBPA Giardia inh 4%, Sm TGR inh -16% and Pf growth 96h inactive.
Cc1ccc(NC(=O)CO/N=C/c2ccccc2C)c(C)c1 was read as HCMV antiviral 0, Pf growth 48h inconclusive, FBPA Giardia inh 0%, Sm TGR inh -1% and Pf growth 96h 2.3µM*.
COc1ccc(-c2c(C)[nH]n3c(=O)c(Cc4ccccc4)c(C)nc23)cc1OC was read as HCMV antiviral -24, Pf growth 48h -24%[5.75 µM], FBPA Giardia inh -4%, Sm TGR inh 1% and Pf growth 96h 133%.
O=C(c1cc(-c2ccc(Br)cc2)n[nH]1)N1CCN(S(=O)(=O)c2ccc(Cl)s2)CC1 was read as HCMV antiviral inconclusive and Sm TGR inh 1%.
CN(C)c1ccc(P(=O)(OC2CCCCC2)C(O)c2cccnc2)cc1 (centres undefined) was read as HCMV antiviral -11, Pf growth 48h -11%, FBPA Giardia inh 6%, Sm TGR inh 2% and Pf growth 96h -22%.
For COc1ccc(N2CCN(CC(=O)N3CCC(C)CC3)CC2)cc1 the results were HCMV antiviral 11, Pf growth 48h 4%, FBPA Giardia inh 0%, Sm TGR inh -2% and Pf growth 96h -10%.
`Cc1cc(C)cc(NC(=O)CCNS(=O)(=O)c2ccc3c(c2)oc(=O)n3C)c1` gave HCMV antiviral -6, Pf growth 48h inconclusive, FBPA Giardia inh 7%, Sm TGR inh 2% and Pf growth 96h inconclusive.
Cc1ccc(-n2c(C3CC3c3ccc(Cl)cc3)n[nH]c2=S)cc1 (centres undefined) was read as HCMV antiviral -30, FBPA Giardia inh 9%, Sm TGR inh -1% and Pf growth 96h 9.3µM*.
O=C(OCc1ccccc1F)c1cc(S(=O)(=O)N2CCCCC2)ccc1N1CCOCC1 was read as HCMV antiviral -6.
